WT yeast gro inh – growth inhibition of WT yeast, mitochondrial fusion screen; mitochondrial fusion phenotypic screen, WT strain; inhibition, % at 10 µM; 190,000 compounds, 2.1% hits; in the data active = inhibition above about 58%; tested in S. cerevisiae
CHOP inh – blocks CHOP induction under ER stress; CHO-K1 CHOP-promoter luciferase, tunicamycin-induced, 15-18 h; inhibition, % at 10 µM; 220,000 compounds, 3.8% hits; AID 2732;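 active = compounds that reduced the stress-induced luciferase reporter signal by more than about 70% of percent inhibition, limit read from the data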;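 also: 0% = tunicamycin plus vehicle and 100% = wells without tunicamycin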
RAM network inh – yeast RAM network inhibition. inhibition, % at 50 µM. S. cerevisiae dse1pr::URA3 reporter, 5-FOA growth OD615, 2 d; analog-sensitive cbk1-as2 kinase mutant strain. AID 868. 190,000 compounds, 1.8% hits;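 active = inhibition above a set limit, 3 SD over mean compound inhibition, cut at about 8.4% in these data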;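 also: 0% = DMSO-only wells with no growth and 100% = 10 µM 1-NA-PP1 full growth; inhibition rescues growth on 5-FOA so higher OD means more RAM inhibition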
L major viab – Leishmania major promastigote growth inhibition; inhibition, % at 10 µM; 200,000 compounds, 9% hits; AID 1063; Leishmania major promastigotes, resazurin fluorescence viability; in the data active = inhibition above about 50%;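 also: promastigotes grown with compound for 44 hours at 28 °C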
* = called active by the depositor; / = not tested or not shown. An excerpt weighted towards active compounds, which were near 13% of everything screened.

SMILES	WT yeast gro inh	CHOP inh	RAM network inh	L major viab
O=C1NC(Cc2ccccc2)C(=O)N1Cc1cc([N+](=O)[O-])cc2c1OCOC2 (stereo unspecified)	11.6	4.8	1.2	-8.2
Nc1nnn(CC(=O)N/N=C/c2cn[nH]c2-c2ccccc2)n1	/	15.2	/	/
Cc1cc(-c2n[nH]c(=S)n2/N=C/c2cc([N+](=O)[O-])ccc2Cl)n[nH]1	-0.1	28.1	0.3	84.4*
Cc1ccc2cc(C(c3nnnn3C3CCCC3)N(Cc3cccnc3)Cc3ccco3)c(=O)[nH]c2c1 (stereo unspecified)	-4.5	61.0	-0.5	24.6
CCn1c(O)c(N=NC(=O)CNc2cccc(C)c2)c2ccccc21	1.6	12.4	2.0	-3.2
CCc1ccc(-n2c(Cc3ccccc3)n[nH]c2=S)cc1	53.1	22.7	1.0	-7.0
Cc1ccc(CC(=O)O/N=C(\N)c2cccc([N+](=O)[O-])c2)cc1	46.6	-21.7	3.7	80.2*
CCOc1ccc(NC(=O)c2cc3cc4ccc(OC)cc4nc3o2)cc1	-1.4	-3.7	4.0	100.1*
CCOc1ccc2nc(N=NC3=C(O)CC(C)(C)CC3=O)sc2c1	40.4	50.3	4.4	28.1
COc1ccc(CNC(=O)CSc2nc3ccc(N)cc3s2)cc1	-34.2	-9.1	1.2	46.6
O=C(NC(=S)Nc1ccc(CN2CCCCC2)cc1)c1cccc(OCc2ccccc2)c1	71.7*	-47.7	-2.2	84.2*
Cc1cccc(C)c1NC(=O)COC(=O)c1ccc(N2CCCC2)c([N+](=O)[O-])c1	-13.3	80.4*	1.1	-3.8
Cc1ccc(S(=O)(=O)c2nnn3c2nc(N2CCCCC2)c2ccccc23)cc1	6.6	13.0	5.5	61.8*
COC(=O)N1CCN(c2ccc(Cl)c(Cl)c2)CC1	32.0	44.6	5.4	21.0
O=[N+]([O-])c1ccc(-c2nn(-c3ccccc3)cc2/C=N/n2c(-c3ccncc3)n[nH]c2=S)cc1	/	94.4*	/	/
CN(C)NC(=O)c1ccsc1NC(=O)c1ccc(S(=O)(=O)N(C)C)cc1	7.9	4.8	5.0	10.8
CCN(CC)CCN(Cc1cc2ccc(C)cc2[nH]c1=O)C(=O)Nc1ccc(Cl)cc1	3.1	14.9	0.8	63.3*
O=C(CCC1CCCCC1)NCc1ccccn1	-2.8	-7.3	0.2	-3.1
O=C(CCC1CCCN(C(=O)c2ccsc2)C1)N1CCN(c2ccccn2)CC1 (stereo unspecified)	/	6.6	/	/
CCC(C)NC(=O)CNC(=S)N(Cc1ccccc1F)C1CCCCC1 (stereo unspecified)	0.7	31.2	1.6	11.8
CCOC(=O)c1c(-c2ccc(OC)cc2)csc1NC(=O)CCN1CCOCC1	25.5	-5.0	1.4	83.5*
Cc1cc(Br)ccc1OCC(=O)N(Cc1nc(-c2ccccc2)no1)C(C)C	49.3	94.8*	11.0*	6.8
CCOC(=O)c1ccc(N/C=C\C(=O)c2cccc(OC)c2)cc1	7.8	-45.6	10.4*	-5.7
CC(C)Oc1ccc(C(=O)Nc2ccc(N3CCCCC3)cc2)cc1	-6.1	70.7*	1.6	50.9*
N=c1c2c(-c3ccccc3)c(-c3ccccc3)oc2ncn1CCN1CCOCC1	-9.2	-8.5	1.2	16.3
SMILES	WT yeast gro inh	CHOP inh	RAM network inh	L major viab
Cc1ccc(NC(=O)C2CCN(c3cnccn3)CC2)cc1C	-23.0	3.8	-1.0	88.8*
COc1ccccc1/C=C/C(=O)c1ccc(NC(C)=O)cc1	22.9	-159.8	3.2	99.7*
CCNc1nc(NCC)n2c(SC(C(=O)Nc3cc(C)ccc3OC)c3ccccc3)nnc2n1 (stereo unspecified)	-16.7	6.7	0.4	88.7*
COc1cc(/C=C2/CCc3ccccc3C2=O)cc(OC)c1OC	5.9	12.3	-0.9	55.2*
O=C(Cc1cccs1)N(Cc1cccs1)C1(C(=O)NC2CCCC2)CCCCC1	8.9	-14.6	0.3	25.8
CNc1oc(-c2ccccc2Cl)nc1P(=O)(c1ccccc1)c1ccccc1	56.5	80.4*	1.7	16.3
COc1ccc(N2CCN(C(CNS(=O)(=O)c3cc(F)ccc3F)c3cccnc3)CC2)cc1 (stereo unspecified)	-2.8	22.6	2.6	99.4*
O=C(NCCCN1CCc2ccccc2C1)Nc1ccc(Cl)cc1	2.7	-25.7	-1.1	78.4*
COc1ccc(OC)c(NC(=O)CCCN2C(=S)NC(C)(C)CC2C)c1 (stereo unspecified)	-4.9	17.0	0.5	69.9*
Cc1ccc(S(=O)(=O)Nc2ccc(N3CCCCC3)cc2)cc1	7.5	52.1	1.5	16.0
N/C(=N\OC(=O)c1cccc2ccccc12)c1ccc(Br)cc1	76.9*	60.0	3.1	0.7
CCN1C(=O)N/C(=C/c2ccc(C)o2)C1=O	-8.4	10.9	1.5	-2.6
Cc1cccc(C2CC(c3ccc(Cl)cc3)Nc3nc(N)nn32)c1 (stereo unspecified)	5.5	0.4	0.0	64.3*
COC(=O)c1sc(NC(=O)c2c(OC)cccc2OC)c(C#N)c1C	-0.8	7.5	2.1	15.5
Cc1ccc(F)cc1NC(=O)C12CC3CC(C1)CC(n1cnc([N+](=O)[O-])n1)(C3)C2	4.8	6.2	1.4	66.7*
COc1ccccc1N1CCN(CC(O)COc2c(OC)cccc2OC)CC1 (stereo unspecified)	-10.0	-10.7	0.0	-1.8
CN=c1c([N+](=O)[O-])nn(-c2ccc3c(c2)OCCO3)n1O	-6.2	13.4	-0.7	43.3
COC(=O)CCC(=O)Nc1sc(Cc2ccccc2)c(C)c1C(N)=O	63.7*	-12.0	0.8	-8.8
O=C(NC1CCCCCCC1)NC1CCCCC1	-3.5	-4.9	1.3	-0.5
CC1CCN(CCCn2c(SCC(=O)Nc3ccccc3Cl)nc3ccccc3c2=O)CC1	12.5	38.5	2.9	64.6*
COc1ccc(N2C(=O)C(Cl)=C(N3CCCC(C)C3)C2=O)cc1 (stereo unspecified)	51.4	2.9	2.9	0.2
CCOC(=O)c1c(-c2cccs2)csc1NC(=O)c1ccncc1	-4.4	53.4	9.6*	-1.3
CCOC(=O)N1CCN(C(=O)C(C)(C)Oc2ccc(Cl)cc2)CC1	6.7	83.2*	0.2	-4.1
O=C(N=Nc1c(O)[nH]c2ccc(F)cc12)C1COc2ccccc2O1 (stereo unspecified)	/	12.6	/	/
N/C(Cc1ccc(Cl)cc1Cl)=N\OC(=O)c1ccccc1F	97.1*	0.8	-1.9	-0.1
SMILES	WT yeast gro inh	CHOP inh	RAM network inh	L major viab
Cc1cc(C(C)(C)C)ccc1OCCCCN1CCCC1	17.3	14.2	0.7	99.3*
COc1ccc(C2C(C(C)=O)=C(O)C(=O)N2c2nccs2)c(OC)c1 (stereo unspecified)	-15.3	19.3	1.3	-2.3
CCOC(=O)c1cc2ccc3ccccc3c2s1	59.8*	-10.2	1.1	-0.1
CC1CCc2c(C(=O)Oc3cccc(-n4cnnn4)c3)csc2C1 (stereo unspecified)	60.5*	88.6*	4.7	7.0
CCc1ccccc1SCc1noc(C(=O)NCC2CCCO2)c1C(=O)O (stereo unspecified)	4.5	3.7	2.3	-5.3
O=C(NC1CCCCC1)C(c1ccco1)N(Cc1cccnc1)C(=O)C1COc2ccccc2O1 (stereo unspecified)	15.9	59.8	0.3	15.3
Cc1cc(C)nc(SCc2nnc(SCC(=O)Nc3ccc(Cl)c(C(F)(F)F)c3)o2)n1	14.4	75.5*	4.2	-4.7

Screening data: PubChem BioAssay, several laboratories
